Test results taken from PubChem BioAssay (EPA / NIEHS).
Results filed as inconclusive are left out. Calls of active or inactive are those of the source. Rule for the calls, unless noted: active = hit-call score of the fitted dose curve at least 0.9, where 1 is the maximum; inactive = score below 0.9.

Assays:
[1] = ATG_PBREM_CIS: Attagene CIS-FACTORIAL HepG2 Assay for human Phenobarbital-responsive Enhancer Module (PBREM) (AID 2282955); conditions: HepG2 PBREM cis-reporter, Attagene multiplexed transcription; actives raise or lower the signal
Procedure, shortened: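 Readout: reporter mRNA, fluorescent RT-PCR fragments separated by capillary electrophoresis. System: HepG2 transiently transfected with cis-regulated reporter units. Exposure: 24 h. Analysis: bidirectional, DMSO baseline.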

[2] = target: Paired box protein Pax-6 (Homo sapiens) (UniProt P26367); assay: ATG_Pax6_CIS: Attagene CIS-FACTORIAL HepG2 Assay for human Paired Box 6 (PAX6) (AID 2282956); conditions: HepG2 CIS-FACTORIAL PAX6 reporter transcription, RNA readout; actives raise or lower the signal
Paired box protein Pax-6 (Homo sapiens), sequence (P26367 whole entry, looked up): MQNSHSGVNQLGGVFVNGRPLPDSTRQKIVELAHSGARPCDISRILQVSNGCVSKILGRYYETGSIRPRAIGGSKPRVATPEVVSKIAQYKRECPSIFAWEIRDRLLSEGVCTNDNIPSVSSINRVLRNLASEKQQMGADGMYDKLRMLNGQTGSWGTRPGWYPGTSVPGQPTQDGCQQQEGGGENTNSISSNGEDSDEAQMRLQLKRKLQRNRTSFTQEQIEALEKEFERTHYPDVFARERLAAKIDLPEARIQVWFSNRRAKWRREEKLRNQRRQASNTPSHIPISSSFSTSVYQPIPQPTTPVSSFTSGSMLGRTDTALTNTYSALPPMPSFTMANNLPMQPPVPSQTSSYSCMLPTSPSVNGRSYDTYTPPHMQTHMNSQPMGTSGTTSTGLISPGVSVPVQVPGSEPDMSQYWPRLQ
Procedure, shortened: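 Readout: reporter transcript fluorescence after RT-PCR and capillary electrophoresis. Cells: HepG2, transiently transfected with cis-regulated MRTUs. Exposure 24 h. Gain or loss of signal fitted bidirectionally relative to DMSO.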

[3] = ATG_PXRE_CIS: Attagene CIS-FACTORIAL HepG2 Assay for human Pregnane X Receptor Element (PXRE) (AID 2282957); conditions: HepG2 Attagene CIS-FACTORIAL PXRE reporter, mRNA; actives raise or lower the signal
Procedure, shortened: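 Read-out: fluorescence of reporter-specific RT-PCR products resolved by capillary electrophoresis, fitted bidirectionally relative to DMSO. Human HepG2 liver cells carried transfected cis-promoter reporter units and were exposed to chemicals for 24 h.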

[4] = ATG_PPRE_CIS: Attagene CIS-FACTORIAL HepG2 Assay for human Peroxisome Proliferator-activated Response Element (PPRE) (AID 2282958); conditions: HepG2 PPRE cis-element reporter, Attagene transcription factor profiling; actives raise or lower the signal
Procedure, shortened: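 After human HepG2 hepatoma cells were transiently transfected with cis-promoter reporter constructs, they were exposed to test chemicals for 24 hours. Reporter RNA was then reverse-transcribed, PCR-amplified, FAM-labeled, HpaI-digested and quantified by capillary electrophoresis.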

[5] = ATG_RORE_CIS: Attagene CIS-FACTORIAL HepG2 Assay for human RAR-related Orphan Receptor Element (RORE) (AID 2282959); conditions: HepG2 Attagene cis-factorial RORE reporter, mRNA; actives raise or lower the signal
Procedure, shortened: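 Measured here: transcript induction of a cis-regulated reporter in HepG2 cells transiently transfected via FuGene 6. After 24 h, RNA was processed by RT-PCR and fluorescent capillary electrophoresis; DMSO defined baseline activity.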

[6] = ATG_Sox_CIS: Attagene CIS-FACTORIAL HepG2 Assay for human SRY-box transcription factor (SOX) (AID 2282960); conditions: HepG2 Attagene cis-factorial SOX reporter, mRNA; actives raise or lower the signal
Procedure, shortened: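 Using transiently transfected HepG2 cells, reporter transcription driven by cis elements was assessed 24 h after dosing. Signal was fluorescence of capillary-separated RT-PCR products, with DMSO defining baseline activity.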

[7] = target: Transcription factor Sp1 (Homo sapiens) (UniProt P08047); assay: ATG_Sp1_CIS: Attagene CIS-FACTORIAL HepG2 Assay for human Specificity Protein 1 (Sp1) (AID 2282961); conditions: HepG2 Sp1 cis-reporter transcription, actives raise or lower the signal
Transcription factor Sp1 (Homo sapiens), sequence (P08047 whole entry, looked up): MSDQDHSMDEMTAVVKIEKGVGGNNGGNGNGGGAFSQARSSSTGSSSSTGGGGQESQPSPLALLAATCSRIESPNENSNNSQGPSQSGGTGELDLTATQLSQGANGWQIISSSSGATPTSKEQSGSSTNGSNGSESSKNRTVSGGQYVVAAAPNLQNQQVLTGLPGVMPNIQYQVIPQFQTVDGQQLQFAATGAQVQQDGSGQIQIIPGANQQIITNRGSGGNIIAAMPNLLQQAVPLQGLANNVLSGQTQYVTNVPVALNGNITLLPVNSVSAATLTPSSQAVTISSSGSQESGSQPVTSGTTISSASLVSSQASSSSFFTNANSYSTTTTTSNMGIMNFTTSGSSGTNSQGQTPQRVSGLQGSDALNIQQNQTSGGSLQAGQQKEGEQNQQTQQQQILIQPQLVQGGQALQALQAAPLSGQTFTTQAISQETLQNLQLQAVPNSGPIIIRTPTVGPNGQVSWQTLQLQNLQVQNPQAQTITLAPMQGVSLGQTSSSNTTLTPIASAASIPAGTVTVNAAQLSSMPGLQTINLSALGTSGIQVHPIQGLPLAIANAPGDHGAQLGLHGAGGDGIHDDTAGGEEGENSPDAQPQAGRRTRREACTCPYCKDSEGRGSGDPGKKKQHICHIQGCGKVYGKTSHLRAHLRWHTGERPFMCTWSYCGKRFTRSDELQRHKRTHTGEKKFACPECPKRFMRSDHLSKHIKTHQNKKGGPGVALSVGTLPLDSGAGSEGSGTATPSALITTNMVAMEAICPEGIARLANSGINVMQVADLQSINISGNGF
Procedure, shortened: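 After transient transfection of HepG2 cells with cis-promoter reporter units and 24 h chemical treatment, reporter transcripts were quantified by RT-PCR and capillary electrophoresis fluorescence. Gain- and loss-of-signal fitted against DMSO.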

[8] = ATG_SREBP_CIS: Attagene CIS-FACTORIAL HepG2 Assay for human Sterol Regulatory Element Binding (SREBP) (AID 2282962); conditions: HepG2 Attagene cis-factorial SREBP reporter, mRNA; actives raise or lower the signal
Procedure, shortened: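 Readout: fluorescent reporter-transcript peaks resolved by capillary electrophoresis after RT-PCR. Cells were human HepG2 carrying transfected cis-promoter reporter constructs, dosed for 24 h. Gain or loss of signal was fitted against DMSO controls.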

[9] = target: Signal transducer and activator of transcription 3 (Homo sapiens) (UniProt P40763); assay: ATG_STAT3_CIS: Attagene CIS-FACTORIAL HepG2 Assay for human Signal Transducer and Activator of Transcription 3 (STAT3) (AID 2282963); conditions: HepG2, Attagene cis-factorial STAT3 reporter transcription; actives raise or lower the signal
Signal transducer and activator of transcription 3 (Homo sapiens), sequence (P40763 whole entry, looked up, the tested form may be a part): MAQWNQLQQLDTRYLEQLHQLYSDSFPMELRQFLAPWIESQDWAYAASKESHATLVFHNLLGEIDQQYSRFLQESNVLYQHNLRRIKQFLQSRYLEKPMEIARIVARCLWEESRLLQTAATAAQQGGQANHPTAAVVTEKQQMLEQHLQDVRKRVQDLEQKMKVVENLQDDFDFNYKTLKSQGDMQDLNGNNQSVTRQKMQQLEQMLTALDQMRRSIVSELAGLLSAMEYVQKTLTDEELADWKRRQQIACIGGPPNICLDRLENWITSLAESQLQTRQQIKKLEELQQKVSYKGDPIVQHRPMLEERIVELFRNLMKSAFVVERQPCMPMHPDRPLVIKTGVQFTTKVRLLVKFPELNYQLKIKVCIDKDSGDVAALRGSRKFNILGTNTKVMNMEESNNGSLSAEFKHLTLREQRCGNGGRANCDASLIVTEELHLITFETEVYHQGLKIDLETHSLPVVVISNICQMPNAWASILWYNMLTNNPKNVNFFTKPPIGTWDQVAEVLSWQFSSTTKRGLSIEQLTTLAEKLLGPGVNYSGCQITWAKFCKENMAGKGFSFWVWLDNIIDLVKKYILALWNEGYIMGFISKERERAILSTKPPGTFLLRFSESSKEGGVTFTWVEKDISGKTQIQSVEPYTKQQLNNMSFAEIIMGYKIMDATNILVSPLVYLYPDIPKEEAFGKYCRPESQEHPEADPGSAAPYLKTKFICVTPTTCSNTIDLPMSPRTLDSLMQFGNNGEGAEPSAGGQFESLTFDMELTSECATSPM
Procedure, shortened: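 Fluorescence intensity of 6-FAM-labelled reporter fragments, separated by capillary electrophoresis after RT-PCR, gave the signal. Cells were HepG2 transfected with cis-element reporter units and treated 24 h; fitting was bidirectional relative to DMSO.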

[10] = ATG_TCF_b_cat_CIS: Attagene CIS-FACTORIAL HepG2 Assay for human T-Cell-Factor with beta-catenin (TCF/b-cat) (AID 2282965); conditions: HepG2 TCF/beta-catenin cis-reporter transcription, actives raise or lower the signal
Procedure, shortened: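 HepG2, transient MRTU transfection, cis-element-driven reporters (endogenous TFs). 24 h compound exposure. Readout: reporter mRNA by RT-PCR + 6-FAM primer extension, HpaI digest, capillary electrophoresis. Gain/loss fit vs DMSO baseline.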

[11] = ATG_TAL_CIS: Attagene CIS-FACTORIAL HepG2 Assay for human TAL Basal Promoter (AID 2282966); conditions: HepG2 Attagene cis-factorial TAL promoter reporter; actives raise or lower the signal;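 note: background control endpoint measuring basal TAL promoter reporter mRNA not a specific factor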
Procedure, shortened: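 HepG2, transient MRTU transfection, 24 h compound exposure; RNA → oligo(dT) RT → PCR → 6-FAM primer extension → HpaI digest → CE fluorescence. Bidirectional curve fit vs DMSO. Background-control readout.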

[12] = ATG_TGFb_CIS: Attagene CIS-FACTORIAL HepG2 Assay for human Transforming Growth Factor (TGF) (AID 2282967); conditions: HepG2 Attagene CIS TGFb reporter, mRNA transcription; actives raise or lower the signal
Procedure, shortened: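 Cells were dosed for 24 hours, after which total RNA was reverse-transcribed and reporter sequences amplified, labeled and sized by capillary electrophoresis. Activity was fitted in both directions against DMSO.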

[13] = ATG_VDRE_CIS: Attagene CIS-FACTORIAL HepG2 Assay for human Vitamin D Receptor Element (VDRE) (AID 2282968); conditions: HepG2 VDRE cis-reporter transcription, actives raise or lower the signal
Procedure, shortened: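 Compounds were applied for 24 h to HepG2 cells transfected with promoter-regulated reporter units. Total RNA was reverse-transcribed, and reporter amplicons were fluorescently labelled and sized by capillary electrophoresis.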

[14] = target: Nuclear receptor subfamily 1 group I member 3 (Homo sapiens) (UniProt Q14994); assay: ATG_CAR_TRANS: Attagene TRANS-FACTORIAL HepG2 Assay for human Constitutive Androstane Receptor (CAR) (AID 2282969; active = hit-call score of the fitted dose curve at least 0.9, where 1 is the maximum;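 note: activators raise reporter mRNA above DMSO so AC50 marks induction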); conditions: HepG2 Attagene TRANS-FACTORIAL CAR reporter
Nuclear receptor subfamily 1 group I member 3 (Homo sapiens), sequence (Q14994 whole entry, looked up, the tested form may be a part): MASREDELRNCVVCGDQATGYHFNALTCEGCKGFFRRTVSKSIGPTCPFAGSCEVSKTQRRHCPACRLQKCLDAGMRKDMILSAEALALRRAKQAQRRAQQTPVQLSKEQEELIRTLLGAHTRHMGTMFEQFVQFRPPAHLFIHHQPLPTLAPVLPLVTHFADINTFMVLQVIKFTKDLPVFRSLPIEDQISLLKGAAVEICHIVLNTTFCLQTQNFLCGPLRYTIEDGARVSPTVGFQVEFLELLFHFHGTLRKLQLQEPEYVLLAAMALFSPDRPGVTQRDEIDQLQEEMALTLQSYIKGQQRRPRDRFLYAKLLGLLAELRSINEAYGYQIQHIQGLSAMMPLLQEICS
Procedure, shortened: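 Transiently transfected HepG2, multiplex TRANS reporters (CAR-Gal4 chimera driving GAL4-UAS reporter). 24 h dosing. Readout: reporter transcript by RT-PCR + capillary electrophoresis, fluorescence intensity; positive direction vs DMSO.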

[15] = target: Estrogen receptor (Homo sapiens) (UniProt P03372); assay: ATG_ERa_TRANS: Attagene TRANS-FACTORIAL HepG2 Assay for human Estrogen Receptor alpha (ERa) (AID 2282970; active = hit-call score of the fitted dose curve at least 0.9, where 1 is the maximum); conditions: HepG2 Attagene TRANS ERa GAL4 reporter, mRNA
Estrogen receptor (Homo sapiens), sequence (P03372 whole entry, looked up, the tested form may be a part): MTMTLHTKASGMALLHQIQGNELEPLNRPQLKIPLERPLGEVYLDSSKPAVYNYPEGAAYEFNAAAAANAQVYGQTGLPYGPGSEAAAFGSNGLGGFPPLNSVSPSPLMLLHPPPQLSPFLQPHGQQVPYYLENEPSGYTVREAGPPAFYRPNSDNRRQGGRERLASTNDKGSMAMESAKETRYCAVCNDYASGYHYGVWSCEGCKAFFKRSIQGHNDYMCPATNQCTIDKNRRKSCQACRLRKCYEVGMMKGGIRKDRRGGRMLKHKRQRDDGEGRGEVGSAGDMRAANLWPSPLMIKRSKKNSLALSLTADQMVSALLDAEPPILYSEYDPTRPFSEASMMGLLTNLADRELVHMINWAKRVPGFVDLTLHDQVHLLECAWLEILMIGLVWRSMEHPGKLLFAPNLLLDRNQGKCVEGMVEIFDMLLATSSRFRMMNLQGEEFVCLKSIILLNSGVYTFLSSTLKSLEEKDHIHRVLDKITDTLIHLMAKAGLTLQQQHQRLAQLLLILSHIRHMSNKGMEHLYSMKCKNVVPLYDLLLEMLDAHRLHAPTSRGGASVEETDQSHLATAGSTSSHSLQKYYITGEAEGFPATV
Procedure, shortened: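 Reporter mRNA induction after 24 hours, detected by fluorescent RT-PCR and capillary electrophoresis, gives the read-out. Cells are HepG2 transiently transfected with GAL4-UAS reporter transcription units responding to chimeric NR-Gal4. Activity is taken as gain of signal over DMSO baseline.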

[16] = target: X-box-binding protein 1 (Homo sapiens) (UniProt P17861); assay: ATG_Xbp1_CIS: Attagene CIS-FACTORIAL HepG2 Assay for human X-box Binding Protein 1 (XBP1) (AID 2282972); conditions: HepG2 XBP1 cis-element reporter, Attagene multiplex; actives raise or lower the signal
X-box-binding protein 1 (Homo sapiens), sequence (P17861 whole entry, looked up, the tested form may be a part): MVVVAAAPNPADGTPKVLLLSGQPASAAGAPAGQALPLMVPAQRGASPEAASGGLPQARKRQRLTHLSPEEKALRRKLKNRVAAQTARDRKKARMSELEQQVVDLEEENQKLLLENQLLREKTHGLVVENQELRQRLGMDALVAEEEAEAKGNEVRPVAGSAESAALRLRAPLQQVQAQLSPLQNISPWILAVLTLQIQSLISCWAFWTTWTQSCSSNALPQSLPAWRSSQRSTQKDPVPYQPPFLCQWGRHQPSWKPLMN
Procedure, shortened: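 Read-out: fluorescent reporter mRNA fragments resolved by capillary electrophoresis after RT-PCR. Human HepG2 liver cells carried transfected cis-promoter reporter units and were exposed to chemicals for 24 hours. Gain or loss of signal fitted relative to DMSO baseline.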

[17] = ATG_TA_CIS: Attagene CIS-FACTORIAL HepG2 Assay for human TA Basal Promoter (AID 2282964); conditions: HepG2 Attagene CIS-factorial TA basal promoter reporter; actives raise or lower the signal
Procedure, shortened: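 Steps: transfect HepG2 with MRTUs; dose 24 h; isolate RNA, DNase-treat, reverse-transcribe; PCR and FAM-label reporter cDNA; digest with HpaI 2h at 37 C; run capillary electrophoresis. Activity fitted both directions against DMSO.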

[18] = ATG_M_19_TRANS: Attagene TRANS-FACTORIAL HepG2 Assay for M19 Transcription Factor (Internal Marker) (AID 2282974; active = hit-call score of the fitted dose curve at least 0.9, where 1 is the maximum); conditions: HepG2 Attagene TRANS-FACTORIAL M19 internal marker reporter
Procedure, shortened: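 Gain-of-signal in reporter mRNA, relative to DMSO, was scored from capillary electrophoresis fluorescence. HepG2 cells carried transiently transfected multiple reporter transcription units and were incubated with test chemicals for 24 h.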

[19] = ATG_GAL4_TRANS: Attagene TRANS-FACTORIAL HepG2 Assay for GAL4 (Internal Marker) (AID 2282976; active = hit-call score of the fitted dose curve at least 0.9, where 1 is the maximum); conditions: HepG2 Attagene TRANS GAL4 internal marker reporter
Procedure, shortened: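 RT-PCR/capillary electrophoresis readout of reporter mRNA. HepG2, transient MRTU transfection (GAL4-UAS reporters), 24 h compound exposure. Background-control endpoint, positive direction vs DMSO baseline.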

Measured: AC50

CC(C)N(c1ccccc1)C(C)C
inactive: [1] | [2] | [3] | [4] | [5] | [6] | [7] | [8] | [9] | [10] | [11] | [12] | [13] | [14] | [15] | [16]

CCC(=O)OC(C)(C)C1CC=C(C)CC1 (centres undefined)
inactive: [1] | [2] | [4] | [5] | [6] | [7] | [8] | [9] | [17] | [10] | [11] | [12] | [14] | [16] | [18] | [19]
active: [3] 27.4 µM | [15] 78.3 µM

CCCCCC(=O)O[C@]1(C(C)=O)CC[C@H]2[C@@H]3CCC4=CC(=O)CC[C@]4(C)[C@H]3CC[C@@]21C
inactive: [1] | [4] | [5] | [7] | [12] | [18] | [19]
active: [2] 22.8 µM | [3] 0.239 µM | [6] 59.6 µM | [8] 33.2 µM | [9] 33.2 µM | [17] 60 µM | [11] 13.4 µM | [13] 61.2 µM

CCCCCCCCCCO[C@@H]1O[C@H](CO)[C@@H](O)[C@H](O)[C@H]1O
inactive: [1] | [2] | [3] | [4] | [5] | [6] | [7] | [8] | [9] | [10] | [11] | [12] | [13] | [18] | [19]
